Data taken from PubChem BioAssay (NCI).
Compounds without any hit were thinned out: in the full panel of roughly 83,000, 20% have a hit.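 The endpoint reported here, percent growth, reads 100 for growth as untreated, 0 for no net growth and -100 for all cells dead.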 The source made the active and inactive calls. Rule for the calls: active = growth percent below 10; inactive = the rest.

Assays:
Test in all cases: NCI-60 one-dose screen, 48 h (100 = growth as untreated, 0 = no growth, -100 = all killed)
[1] = tested on: K-562 leukemia; settings: 10 µM unless noted
[2] = tested on: MALME-3M melanoma; settings: 10 µM unless noted
[3] = tested on: RXF 393 renal; settings: 10 µM unless noted
[4] = tested on: SF-295 CNS; settings: 10 µM unless noted
[5] = tested on: M14 melanoma; settings: 10 µM unless noted
[6] = tested on: SNB-75 CNS; settings: 10 µM unless noted
[7] = tested on: SNB-19 CNS; settings: 10 µM unless noted
[8] = tested on: U251 CNS; settings: 10 µM unless noted
[9] = tested on: SK-MEL-2 melanoma; settings: 10 µM unless noted
[10] = tested on: A498 renal; settings: 10 µM unless noted
[11] = tested on: HL-60(TB) leukemia; settings: 10 µM unless noted
[12] = tested on: CCRF-CEM leukemia; settings: 10 µM unless noted
[13] = tested on: OVCAR-8 ovarian; settings: 10 µM unless noted
[14] = tested on: OVCAR-5 ovarian; settings: 10 µM unless noted
[15] = tested on: OVCAR-4 ovarian; settings: 10 µM unless noted
[16] = tested on: SK-OV-3 ovarian; settings: 10 µM unless noted
[17] = tested on: IGROV1 ovarian; settings: 10 µM
[18] = tested on: BT-549 breast; settings: 10 µM
[19] = tested on: MDA-MB-435 melanoma; settings: 10 µM unless noted
[20] = tested on: SR leukemia; settings: 10 µM

Measured: growth

CC(C)(C)N(Cc1ccccc1)N=O
inactive: [1] 101% | [2] 107% | [3] 93.1% | [4] 100% | [5] 103% | [6] 86.5% | [7] 97% | [8] 99.3% | [9] 94.6% | [10] 95.4% | [11] 106% | [12] 98.4% | [13] 95.7% | [14] 98.4% | [15] 98.2% | [16] 96.2% | [17] 103% | [18] 102% | [19] 102%

CC12CCC3C(CC=C4CC(O)CCC43C)C1C/C(=C\N1CCOCC1)C2=O (stereo not drawn)
inactive: [1] 108% | [2] 110% | [3] 110% | [4] 113% | [5] 112% | [6] 83.5% | [7] 110% | [8] 100% | [9] 106% | [11] 129% | [12] 94.3% | [20] 98.4% | [13] 100% | [14] 98.1% | [15] 94.4% | [16] 111% | [17] 119% | [18] 93.1% | [19] 107%

CC1(CF)NC(=O)NC1=O (stereo not drawn)
inactive: [1] 107% | [3] 121% | [4] 118% | [5] 104% | [6] 89.9% | [7] 97.9% | [8] 115% | [9] 121% | [10] 105% | [12] 95.7% | [20] 115% | [13] 102% | [16] 109% | [18] 104% | [19] 107%

C=C=[CH][Sn]([c]1ccccc1)([c]1ccccc1)[c]1ccccc1
inactive: [6] 14.2%
active: [2] -36.6% | [3] -83.5% | [4] -42.7% | [5] -66.1% | [7] -50% | [8] -75.6% | [9] -30.6% | [12] -0.102% | [13] -30% | [14] -60.3% | [15] -40.2% | [16] -57.1% | [17] -22.2% | [18] -34.9% | [19] -59.5%

O=C(CCc1ccco1)NC1CCN(CC2(c3ccc(Cl)cc3)CCC2)CC1
inactive: [3] 28.4% | [5] 10.3% | [6] 16% | [7] 15% | [14] 53.2% | [16] 13.8% | [17] 30.1% | [18] 12.4%
active: [1] 3.19% | [2] -17.9% | [4] -46.5% | [8] 7.34% | [9] -24.3% | [10] -15% | [11] -42.7% | [12] 6.1% | [20] -24.6% | [19] 4.28%

Oc1c(Br)cc(Br)cc1Br.[Cu+2]
inactive: [1] 107% | [2] 86.4% | [3] 109% | [4] 97.6% | [5] 103% | [6] 98.7% | [7] 118% | [8] 110% | [9] 95.3% | [10] 106% | [11] 87.9% | [12] 101% | [20] 90.8% | [13] 103% | [15] 87.4% | [16] 94.3% | [17] 105% | [18] 122% | [19] 105%

COc1ccc(NP2(=O)OCC(C)(N)CO2)cc1 (stereo not drawn)
inactive: [1] 88.9% | [2] 97.3% | [3] 104% | [5] 101% | [7] 105% | [9] 108% | [11] 95% | [12] 88.9% | [20] 88.7% | [13] 101% | [14] 102% | [15] 110% | [17] 102% | [18] 77% | [19] 108%

CN(Cc1cccnc1)N=O
inactive: [1] 104% | [2] 96.6% | [3] 104% | [4] 102% | [5] 97.4% | [6] 85.1% | [7] 99.9% | [8] 97.1% | [9] 89% | [10] 104% | [11] 97.6% | [12] 100% | [20] 98.4% | [13] 98.6% | [14] 99.8% | [15] 102% | [16] 99.4% | [17] 99.7% | [19] 103%

CC(C)(C)[Si](C)(C)OC1[C@@H](O[Si](C)(C)C(C)(C)C)[C@@H](CNC(=O)NC(=O)CF)O[C@H]1n1cnc2c(NC(=O)Nc3ccccc3)ncnc21 (stereo partly drawn)
inactive: [1] 37.7% | [2] 101% | [3] 65.8% | [4] 79.5% | [5] 73.2% | [6] 73.8% | [8] 56.6% | [10] 70.2% | [11] 17.3% | [13] 51.4% | [14] 91.5% | [15] 63.8% | [16] 89.3% | [17] 72.9% | [18] 68.9% | [19] 70.5%
active: [12] 4.8% | [20] -22.6%

n1nc(-c2nonc2-c2nn[nH]n2)n[nH]1
inactive: [1] 106% | [2] 106% | [3] 93.7% | [4] 94.5% | [5] 115% | [6] 106% | [7] 105% | [8] 101% | [9] 115% | [10] 81.9% | [11] 105% | [20] 92.5% | [13] 109% | [14] 108% | [15] 102% | [17] 118% | [18] 103% | [19] 97.7%

CCC[CH2][Sn]([CH2]CCC)([CH2]CCC)[O]C(=O)c1ccc(Cl)cc1Cl
active: [1] -38.2% | [2] -76.8% | [3] -88.5% | [4] -89.9% | [5] -85.8% | [6] -93.2% | [7] -86.3% | [8] -85.8% | [9] -73.6% | [10] -85.3% | [11] -32.7% | [20] 3.12% | [15] -67.7% | [16] -96% | [17] -68.5% | [18] -96%

Oc1ccc(Br)cc1CN1CCN(Cc2ccc(Cl)cc2)CC1
active: [1] -34.3%
inactive: [3] 76.7% | [5] 85.9% | [6] 51.5% | [7] 87.8% | [8] 48.9% | [9] 88.2% | [10] 105% | [11] 47.5% | [12] 26.7% | [20] 22.7% | [13] 60.6% | [14] 97.7% | [15] 65.5% | [16] 101% | [18] 86.3% | [19] 12.8%

CC[C@@]1(C2O[C@@H](C3O[C@@](O)(CC)[C@H](C)C[C@@H]3C)C[C@@H]2C)CC[C@H]([C@]2(C)CCC3(C[C@H](O)[C@@H](C)[C@@H]([C@H](C)[C@@H](OC)[C@H](C)C(=O)O)O3)O2)O1 (stereo partly drawn)
inactive: [6] 16% | [7] 31.1% | [10] 42.7% | [13] 31% | [14] 43.9% | [15] 29.7% | [16] 23% | [17] 36.9% | [18] 32.5%

Clc1ccc(SSC(Cl)(Cl)Cl)cc1
inactive: [1] 112% | [2] 95.7% | [3] 112% | [4] 103% | [5] 107% | [7] 121% | [8] 98.6% | [9] 123% | [10] 111% | [11] 113% | [12] 109% | [20] 107% | [13] 107% | [15] 108% | [16] 115% | [17] 107% | [18] 121%

OC1CCCCC1N1CCC(c2ccccc2)CC1 (stereo not drawn)
inactive: [2] 103% | [3] 124% | [4] 98.5% | [5] 106% | [6] 86% | [8] 105% | [10] 89.4% | [11] 86.2% | [12] 99.2% | [20] 94% | [13] 103% | [14] 107% | [15] 109% | [16] 104% | [17] 112% | [18] 97.6% | [19] 100%

CC[C@]12C=CCN3CC[C@@]4(c5ccc(OC)cc5N(C)[C@H]4[C@@](O)(C(=O)OC)[C@@H]1OC(=O)CCCN1CCN(CCCC(=O)O[C@@H]4[C@]5(CC)C=CCN6CC[C@@]7(c8ccc(OC)cc8N(C)[C@H]7[C@@]4(O)C(=O)OC)[C@@H]65)CC1)[C@@H]32
active: [1] -62% | [2] -90.7% | [3] -88.5% | [4] -85.9% | [5] -80.6% | [6] -94.3% | [7] -93.9% | [8] -83.7% | [9] -75.7% | [10] -58.2% | [11] -66.6% | [12] -56.7% | [13] -71.1% | [14] -87.8% | [15] -47.4% | [16] -88.7% | [17] -76.6% | [18] -88.3% | [19] -89.3%

COc1cc(CNCCc2ccc(Cl)cc2)cc(OC)c1O
inactive: [1] 21.7% | [3] 66.3% | [5] 64.8% | [6] 44.6% | [8] 58.5% | [9] 27.8% | [10] 66.3% | [11] 54.4% | [12] 46.9% | [20] 14.5% | [14] 86.7% | [15] 69% | [16] 82.7% | [17] 81.3% | [18] 71.8%
active: [19] -4.7%

CC(C)OC(=S)[S-].[Au+].c1ccc([PH+](c2ccccc2)c2ccccc2)cc1
active: [1] 8.05% | [2] 5.97% | [3] -77.1% | [11] 1.15% | [20] 3.82% | [17] 2.28% | [18] -3.75%
inactive: [4] 91.1% | [5] 11.5% | [7] 25.1% | [8] 11.2% | [9] 33% | [12] 10.9% | [13] 27.2% | [14] 73.9% | [15] 38.9%
